“And” between values parts separate entries of the source, which are not always exact repeats. Equal values may be shown once. Hit rate of the full screen: of about 5,500 compounds, about 2,000 (36%) were called active. Inconclusive results (about 18%) are left out. No stated cut-off is given here; in the data, active means normalized growth mostly below about 0.91 (no sharp cut-off); inconclusive means no clear call, values can overlap the other calls; inactive means mostly above about 0.92. The list shows a part of the results.
Experiment: chemical genetic growth profiling, strain panel (AID 1159580);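 further: tested at 20 µM; growth read once vehicle control cultures reached saturation at 30 °C; 1 = growth at the plate median or of vehicle wells; lower values mean less growth of the strain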
Details: S. cerevisiae deletion strains, growth OD

Measured: normalized growth

COc1cc(C(=O)NCc2ccc(OCCN(C)C)cc2)cc(OC)c1OC
inactive: locus YAL013W, strain DEP1, active compounds read low 1 | locus YAL021C, strain ccr4, active compounds read low 0.993 | locus YAL026C, strain drs2, active compounds read low 0.998 | locus YAL030W, strain snc1, active compounds read low 1 | locus YBL061C, strain skt5, active compounds read low 0.981 | locus YBR009C, strain hhf1, active compounds read low 1 | locus YBR021W, strain FUR4, active compounds read low 1.03 | locus YBR023C, strain chs3, active compounds read low 0.985 | locus YBR171W, strain sec66, active compounds read low 0.999 | locus YBR229C, strain ROT2, active compounds read low 0.951 | locus YBR231C, strain swc5, active compounds read low 0.99 | locus YBR279W, strain paf1, active compounds read low 1 | locus YCL011C, strain gbp2, active compounds read low 1.01 | locus YCL016C, strain dcc1, active compounds read low 0.98 | locus YCL029C, strain bik1, active compounds read low 0.977 | locus YCL061C, strain MRC1, active compounds read low 1 | locus YCL069W, strain vba3, active compounds read low 0.995 | locus YCR088W, strain abp1, active compounds read low 0.99 | locus YDL005C, strain med2, active compounds read low 1.01 | locus YDL035C, strain GPR1, active compounds read low 1.01 | locus YDL040C, strain nat1, active compounds read low 1.02 | locus YDL074C, strain BRE1, active compounds read low 0.951 | locus YDL101C, strain DUN1, active compounds read low 0.973 | locus YDL134C, strain PPH21, active compounds read low 0.996 | locus YDL185W, strain tfp1, active compounds read low 0.979 | locus YDL192W, strain arf1, active compounds read low 0.982 | locus YDR001C, strain nth1, active compounds read low 1 | locus YDR069C, strain doa4, active compounds read low 1 | locus YDR101C, strain arx1, active compounds read low 0.93 | locus YDR137W, strain rgp1, active compounds read low 1.01 | locus YDR150W, strain NUM1, active compounds read low 0.974 | locus YDR159W, strain sac3, active compounds read low 0.953 | locus YDR162C, strain NBP2, active compounds read low 1.01 | locus YDR195W, strain ref2 0.997 | locus YDR297W, strain sur2, active compounds read low 0.981 | locus YDR318W, strain mcm21, active compounds read low 0.992 | locus YDR334W, strain swr1, active compounds read low 0.99 | locus YDR335W, strain msn5, active compounds read low 0.982 | locus YDR388W, active compounds read low 0.988 | locus YDR392W, strain spt3, active compounds read low 0.833 | locus YDR502C, strain sam2, active compounds read low 0.985 | locus YEL003W, strain gim4, active compounds read low 1 | locus YEL037C, strain rad23, active compounds read low 0.988 | locus YEL061C, strain CIN8 (second series), active compounds read low 0.978 | locus YEL061C, strain CIN8, active compounds read low 0.978 | locus YER015W, strain faa2, active compounds read low 0.991 | locus YER016W, strain bim1, active compounds read low 0.994 | locus YER110C, active compounds read low 0.984 | locus YER111C, strain swi4, active compounds read low 0.982 | locus YER155C, strain BEM2 (second series), active compounds read low 0.988 | locus YER155C, strain BEM2, active compounds read low 0.996 | locus YER167W, strain BCK2, active compounds read low 0.997 | locus YFR010W, strain ubp6, active compounds read low 1 | locus YGL078C, strain dbp3, active compounds read low 0.981 | locus YGL086W, strain mad1, active compounds read low 0.966 | locus YGL167C, strain pmr1, active compounds read low 1 | locus YGL173C, strain kem1, active compounds read low 1 | locus YGL227W, strain vid30, active compounds read low 1.01 | locus YGL240W, strain doc1, active compounds read low 0.984 | locus YGL248W, strain PDE1, active compounds read low 0.975 | locus YGL253W, strain hxk2, active compounds read low 0.993 | locus YGR078C, strain PAC10, active compounds read low 0.963 | locus YGR135W, strain pre9, active compounds read low 1.06 | locus YGR229C, strain SMI1, active compounds read low 1.02 | locus YGR252W, strain gcn5, active compounds read low 1.03 | locus YHR013C, strain ard1, active compounds read low 0.949 | locus YHR027C, strain rpn1, active compounds read low 0.979 | locus YHR030C, strain SLT2, active compounds read low 0.985 and 0.966 | locus YHR079C, strain IRE1 (second series), active compounds read low 0.976 | locus YHR079C, strain IRE1, active compounds read low 0.976 | locus YHR094C, strain hxt1, active compounds read low 0.979 | locus YHR129C, strain ARP1, active compounds read low 0.995 | locus YHR142W, strain chs7, active compounds read low 0.982 | locus YHR200W, strain rpn10, active compounds read low 0.983 | locus YIL066C, strain RNR3, active compounds read low 0.963 | locus YIL073C, strain SPO22, active compounds read low 1.04 | locus YIL125W, strain kgd1, active compounds read low 0.976 | locus YIR030C, strain dcg1, active compounds read low 0.989 | locus YJL092W, strain hpr5, active compounds read low 0.997 | locus YJL095W, strain BCK1 (second series), active compounds read low 0.988 | locus YJL095W, strain BCK1, active compounds read low 0.991 and 0.995 | locus YJL115W, strain asf1, active compounds read low 0.993 | locus YJL129C, strain trk1, active compounds read low 0.981 | locus YJL134W, strain LCB3, active compounds read low 0.993 | locus YJL154C, strain vps35, active compounds read low 1.02 | locus YJL164C, strain tpk1, active compounds read low 1 | locus YJL166W, strain qcr8, active compounds read low 0.988 | locus YJL168C, strain set2, active compounds read low 0.979 | locus YJL187C, strain SWE1 (second series), active compounds read low 0.953

From PubChem BioAssay AID1159580 (chemical genetic matrix, 2015)
